Compound activity as filed in PubChem.
Sampled rows, rich in hits. Any-hit rate of the full collection: about 7.4%.
HEK cytotox: HEK 293 cell cytotoxicity; AID 1345083; Potency, µM (top dose mostly 115 µM), inactives show top-dose activity change, negative = cytotoxicity, actives largely listed as inhibitors; actives 6.6% (n = 94,000); HEK 293 viability, ATP luminescence (CellTiter-Glo), 48-72 h; also: nearly all actives have a fitted effect of over 60% in size
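Read-out: CellTiter-Glo ATP luminescence. Cells: HEK 293, 250 cells/well. Exposure: 48 or 72 hr, 37 degree Celsius.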
SNCA expr inh: inhibitors of alpha-synuclein (SNCA) gene expression. HEK-293 SNCA-luciferase knock-in, luminescence, 24 h. Potency, µM (doses to about 57.2 µM), for inactives: at the top dose activity change, negative = inhibition, actives largely listed as inhibitors. actives 0.17% (n = 140,000). AID 1671194;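 also: plate controls were DMSO cells for no effect and cell-free wells for full effect; nearly all actives have a fitted effect of over 45% in size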
SNCA viab count: reduces viability of HEK-293 SNCA reporter cells; AID 1671193; actives 0.12% (n = 150,000); Potency, µM (highest dose often 57.1 µM), without a hit: at the highest dose activity change, negative = cytotoxicity, most hits filed as cytotoxic; HEK-293-SNCA-luc viability, GF-AFC fluorescence, 24 h;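 also: 0% = DMSO-treated cells and -100% = medium-only wells without cells; nearly all actives have a fitted effect of over 30% in size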
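HEK-293-SNCA-luc cells (1500/well) plated 24 h, then exposed 24 h to a dilution series; GF-AFC added 30 min at 37C, fluorescence 405/540 nm; normalised to medium-only and DMSO wells, Hill fit.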
3T3 cytotox: cytotoxic compounds in NIH 3T3 cells; NIH 3T3 viability, CellTiter-Glo ATP luminescence, 48-72 h; Potency, µM (titrated, usually from 96.7 µM), for the others: at the highest dose activity change, negative = cytotoxicity, actives largely listed as inhibitors; actives 4.3% (n = 94,000); also: nearly all actives have a fitted effect of over 55% in size
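Mouse fibroblast NIH 3T3 cells, 400 per well, received compound via pintool and were incubated for 48 or 72 hr prior to CellTiter-Glo ATP luminescence measurement.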
hNpr1 antagonist: blocks ANP-stimulated signaling of human Npr1 receptor | HEK293 hNpr1 GloSensor cGMP, ANP-stimulated luminescence | AID 1347048 | Potency, µM (titrated, usually from 46.3 µM), for the others: top-dose activity change, negative = inhibition, most hits filed as inhibitors | P16066 | actives 1.6% (n = 76,000); calls by dose curve; also: nearly all actives have a fitted effect of over 60% in size
Target sequence (P16066 whole entry, looked up): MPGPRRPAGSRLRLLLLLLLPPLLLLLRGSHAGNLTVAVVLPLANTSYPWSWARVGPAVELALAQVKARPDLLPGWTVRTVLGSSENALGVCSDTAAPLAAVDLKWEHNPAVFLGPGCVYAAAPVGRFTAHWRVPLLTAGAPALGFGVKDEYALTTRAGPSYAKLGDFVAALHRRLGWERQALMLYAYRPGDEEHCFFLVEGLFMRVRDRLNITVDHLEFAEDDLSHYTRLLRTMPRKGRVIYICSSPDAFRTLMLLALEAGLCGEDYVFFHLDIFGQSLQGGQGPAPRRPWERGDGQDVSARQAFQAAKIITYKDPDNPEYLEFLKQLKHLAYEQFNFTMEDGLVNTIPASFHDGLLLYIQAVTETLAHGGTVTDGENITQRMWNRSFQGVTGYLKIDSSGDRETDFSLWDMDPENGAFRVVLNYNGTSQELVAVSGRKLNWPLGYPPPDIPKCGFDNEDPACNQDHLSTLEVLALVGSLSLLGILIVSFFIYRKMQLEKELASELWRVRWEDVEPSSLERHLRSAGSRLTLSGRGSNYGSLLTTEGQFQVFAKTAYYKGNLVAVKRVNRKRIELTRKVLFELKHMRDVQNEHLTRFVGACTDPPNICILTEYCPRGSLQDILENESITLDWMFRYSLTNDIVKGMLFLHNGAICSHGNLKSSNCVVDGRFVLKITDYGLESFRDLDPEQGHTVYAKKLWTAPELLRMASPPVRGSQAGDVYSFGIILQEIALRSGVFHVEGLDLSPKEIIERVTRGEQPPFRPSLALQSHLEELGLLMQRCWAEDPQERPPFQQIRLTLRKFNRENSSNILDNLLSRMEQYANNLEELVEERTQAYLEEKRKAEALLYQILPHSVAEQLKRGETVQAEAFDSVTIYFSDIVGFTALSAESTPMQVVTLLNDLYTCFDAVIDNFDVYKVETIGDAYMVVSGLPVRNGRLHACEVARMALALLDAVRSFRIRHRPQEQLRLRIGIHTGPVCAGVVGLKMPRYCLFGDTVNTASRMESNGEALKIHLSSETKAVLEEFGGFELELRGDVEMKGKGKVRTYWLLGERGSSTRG
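HEK293 cells stably expressing human Npr1 and cGMP GloSensor pGS-40F, loaded 2 h with 2% GloSensor reagent, given compound 30 min at room temperature. Luminescence read before and 20 min after 0.1 nM hNppA.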
Luciferase inh: blocks purified firefly luciferase enzyme activity. AID 1347043. actives 2.5% (n = 76,000). P08659. purified P. pyralis luciferase, luminescence, biochemical. Potency, µM (doses to about 115 µM), usual class: inhibitors; also: nearly all actives have a fitted effect of over 65% in size
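Inhibitors were tested against purified firefly luciferase in a biochemical, low-substrate format (both substrates at 10uM) and luminescence measured with a CCD imager.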
Numbers without * were called inactive; i = inactive; ? = inconclusive; . = not tested or not shown; ! = a repeat was not active; [ ] = another dose, or the depositor's remark. Unless noted, calls follow the shape of the dose curve; as a rule, active = well fitted curve in the direction sought with a large enough effect; inconclusive = small, poorly fitted or top-dose-only effect, or another doubt; inactive = no such curve, though single readings can be large; an effect the other way counts as inactive or inconclusive. Unless noted, % is scaled to controls: 0 for no effect and ±100 for the full control effect; potency is read from the fitted curve at half-maximal effect.

SMILES	HEK cytotox	SNCA expr inh	SNCA viab count	3T3 cytotox	hNpr1 antagonist	Luciferase inh
COc1ccc(-c2cc(C[C@H]3CNCC[C@H]3CC(=O)N(C)Cc3ccccc3)no2)cc1	32µM*	-22%[87.6 µM]	-4%[87.6 µM]	35µM*	-22%[70.6 µM]	i
COc1ccccc1CN1CCNc2cnc(Nc3ccccc3)cc2C1	89µM*	-19%[87.6 µM]	-19%[87.6 µM]	?	-1%[70.6 µM]	i
C[S+](=O)([O-])N1CCc2nc(C3CC3)nc(-c3ccc(Cl)cc3)c2C1	?	-4%	-16%	32µM*	.	.
COc1ccc(-n2nc(C)c([C@@H]3C=C[C@@H](NCc4ccc(N(C)C)cc4)C3)c2C)cc1	?	-2%[87.6 µM]	-26%[87.6 µM]	?	?	22µM*
O=C(NCCCc1ccccc1F)[C@@]12CNC[C@@H]1CN(Cc1ccccc1)C2	45µM*	6%	-23%	28µM*	3%	i
CCc1nc2c(c(-c3ccc(Cl)cc3)n1)CN(Cc1ccc(F)cc1)CC2	45µM*	?	?	22µM*	1%	i
O=C(Cc1ccccc1)N1C[C@@H](CO)[C@@H]2Oc3c(F)cccc3[C@@H]21	?	.	.	-31%	.	.
O=C(O)c1cccnc1	.	4.3µM*!	4.3µM*!	.	.	.
O=C(CCCc1ccccc1)N1CCC([C@@H]2CNC[C@H]2CO)CC1	-6%	108%	-1%[12.5 µM]	-4%	8%	i
O=C(NCC1CCCO1)c1ccc(-c2ccc(N3CCCCC3)nc2)cc1 (stereo unspecified)	-14%	51%	1%	-1%	-6%	?
COc1ccc(CN2CCC3(CC2)COCCN3C(=O)OCc2ccccc2)cc1O	-20%[172 µM]	-18%[87.6 µM]	?	?	-2%[70.6 µM]	i
O=C(c1ccc(Cl)cc1)N1CCNc2cnc(Nc3cccc(C(F)(F)F)c3)nc2C1	32µM*	14%	0%	22µM*	?	i
O=C(NCCCN1CCN(c2ccc(F)cc2)CC1)C1COc2ccccc2C1 (stereo unspecified)	.	-14%	3%	.	.	.
C[C@H]1CC[C@@]2(OC1)O[C@H]1CC3C4CC=C5C[C@H](O)C[C@@H](O[C@@H]6O[C@@H](C)[C@H](O)[C@@H](O)[C@H]6O[C@@H]6O[C@@H](C)[C@H](O)[C@@H](O)[C@H]6O)[C@]5(C)C4CC[C@]3(C)[C@H]1[C@@H]2C (stereo partly specified)	.	.	-5%[23.9 µM]	.	.	.
CCOCCCNC(=O)N1CC2CN(C(C)C)CC(C1)O2	3%	-20%	7%	4%	.	.
COc1ccc(-c2cc3c(nc2-c2ccccc2)nc(C(=O)NCCN(C)C)n3C)cn1	?	-30%[87.6 µM]	-4%[87.6 µM]	79µM*	3%[70.6 µM]	i
COc1ccccc1Cn1c(=O)c(C(=O)NCc2ccc3c(c2)OCO3)nc2cccnc21	?	2%	-14%	?	.	.
COc1ccc(C(=O)N2CCC3(CC2)Cc2ccccc2NC3=O)cc1	22µM*	2%	-41%	35µM*	-9%	i
CC(C)CN1C(=O)c2cccn2CC1CNC(=O)c1nn(C)c2ccccc12 (stereo unspecified)	?	-26%	-6%	-21%	.	.
CCC(CC)C(=O)N1CCC(=O)N(CCOC)C[C@H]2COc3ccccc3[C@H]21	?	.	.	-18%	.	.
COc1ccc(-c2ccc3ncc(Nc4ccnc(N5CCOCC5)c4)n3n2)cc1OC	?	35%[87.6 µM]	-18%[87.6 µM]	45µM*	3%[70.6 µM]	?
COc1ccc(-c2ccc3ncc(Nc4cccc(F)c4)n3n2)cc1OC	63µM*	10%[87.6 µM]	-1%[87.6 µM]	?	4%[70.6 µM]	i
C1=C(c2nc(-c3ccc(N4CCOCC4)cc3)cc3c2ccn3Cc2cccnc2)CCOC1	?	-1%	0%	?	-2%	i
CC(C)C[C@@H]1N[C@H](C(=O)NC2CCC2)Cc2cn(Cc3nccn3C)c3cccc1c23	?	-26%[87.6 µM]	-28%[87.6 µM]	79µM*	-16%[70.6 µM]	i
O=C(NCCc1ccc(Cl)cc1)C1CCCN(c2nccc(Nc3ccccc3F)n2)C1 (stereo unspecified)	22µM*	3%	8%[12.5 µM]	25µM*	.	.
SMILES	HEK cytotox	SNCA expr inh	SNCA viab count	3T3 cytotox	hNpr1 antagonist	Luciferase inh
O=C1Nc2ccccc2CC12CCN(Cc1ccc(F)cc1)CC2	?	-23%[87.6 µM]	-9%[87.6 µM]	-22%[138 µM]	6%[70.6 µM]	i
COc1ccc(S(=O)(=O)N2CCC(C(=O)Nc3ccc(Oc4ccccc4)cc3)CC2)cc1	.	-15%	6%	.	.	.
Cn1cccc1CN1CCC(N2C(=O)C(OCC3CC3)C23CCCCC3)CC1 (stereo unspecified)	45µM*	11%	-4%	?	-15%	i
O=C(c1cnc2n[nH]c(-c3ccccc3)c2n1)N1CCOCC1	?	?	-2%[87.6 µM]	?	-11%[70.6 µM]	i
O=C1NC2(CCCN(C(=O)c3ccccc3F)C2)COc2ccccc21 (stereo unspecified)	35µM*	9%	-2%	?	13µM*	i
CC(C)C(=O)N1CCCC(c2noc(COc3ccccc3F)n2)C1 (stereo unspecified)	?	64%	-10%	-20%	10%	40µM*
O=C(c1cccc(Cl)c1)N1CCCC(C(=O)N2CCC(N3CCCC3=O)CC2)C1 (stereo unspecified)	-2%	5%	7%	-28%	.	.
O=C(C1CCN([S+](=O)([O-])c2cccs2)CC1)N1CCCC(c2nc3ccncc3[nH]2)C1 (stereo unspecified)	-9%	-12%	-8%	-26%	.	.
O=C(Nc1cccc(C(F)(F)F)c1)c1nc2c(o1)CCN(Cc1cccs1)CC2	?	3%[87.6 µM]	0%[87.6 µM]	?	?	8.9µM*
O=C(NCc1ccc(F)c(F)c1)c1ccc2nc(-c3cccnc3)oc2c1	?	17%[87.6 µM]	1%[87.6 µM]	-20%[138 µM]	.	.
O=C(CCc1ccc(CC2CCN(Cc3c[nH]c4ccccc34)CC2)cc1)N1CCCC1	35µM*	-17%	6%	32µM*	.	.
Cc1cc(C2CCCN2C(=O)c2ccc(-c3ccccc3Cl)o2)no1 (stereo unspecified)	45µM*	57%	-8%	?	4%	?
CCOC(=O)C1CCCN(C(=O)c2nc3sccn3c2-c2cccc(OC)c2)C1 (stereo unspecified)	-25%	0%	-12%	-14%	.	.
O=C(NCc1ccccn1)C1CCc2nnc(-c3cccc(C(F)(F)F)c3)n21 (stereo unspecified)	-12%	12%	-5%	-12%	.	.
O=C(CCC[C@H]1NC[C@@H]2C[C@H]1CN(Cc1ccccc1)C2)NCCCN1CCCc2ccccc21	-3%	2%	-1%	-3%	-1%	i
COc1ccc(-c2coc3cc(O)cc(O)c3c2=O)cc1	.	?	-11%	.	.	.
COc1ccc(Nc2cc3c(cn2)CN(Cc2ccncc2)CCN3)cc1OC	?	7%[87.6 µM]	4%[87.6 µM]	?	-1%[70.6 µM]	i
C1=CC[C@H]2CN(c3nccc(-c4ccccn4)n3)C[C@H]2C1	45µM*	66%	-6%	?	-13%	i
Cc1cccc2c1O[C@H]1[C@H](CO)CN([S+](=O)([O-])Cc3ccccc3)[C@@H]21	79µM*	.	.	?	.	.
COC(=O)c1cccc(NC(=O)c2ccc3c(c2)N(C)C2CCCCN2C3=O)c1 (stereo unspecified)	?	30%	21%[12.5 µM]	?	-3%	?
O=C(Nc1ccncn1)[C@@H]1C[C@@H](c2ccc(F)cc2)N(Cc2ccccc2)C1	100µM*	-4%[87.6 µM]	-2%[87.6 µM]	79µM*	-18%[70.6 µM]	i
Cc1nc(CC2CCN(C(=O)c3cc4c(s3)CCC(C)C4)CC2)no1 (stereo unspecified)	?	69%	4%	?	-2%	40µM*
